About 480 (0.15%) of roughly 320,000 compounds were called active. The list comes from a sample in which actives are over-represented; it also holds similar structures and randomly drawn compounds. A number with no mark means an inactive call. Rule as the data show it: active = inhibition above about 33%; inactive = the rest.
biological target: Lytic switch protein BZLF1 (Epstein-Barr virus (strain B95-8)) (UniProt P03206); assay: Zta-DNA interaction blockers, Epstein-Barr virus – biochemical, fluorescence polarization, single concentration, counter-screen for EBNA-1 inhibitor project, primary screen (AID 2234); details: ZTA-DNA binding, at 11 µM, hits give high values
Sequence (P03206 whole entry, looked up): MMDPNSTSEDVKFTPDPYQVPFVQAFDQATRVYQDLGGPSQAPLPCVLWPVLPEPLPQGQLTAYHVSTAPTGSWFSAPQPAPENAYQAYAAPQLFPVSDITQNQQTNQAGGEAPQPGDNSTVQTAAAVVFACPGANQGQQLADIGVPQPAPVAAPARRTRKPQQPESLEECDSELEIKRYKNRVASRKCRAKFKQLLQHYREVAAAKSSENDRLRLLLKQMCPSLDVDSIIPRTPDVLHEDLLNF

SMILES | inhibition
CSc1ccccc1NC(=O)c1ccc2c(c1)CCN2S(C)(=O)=O | 14.6%
CC(C)(C)C(=O)COC(=O)c1cc(S(=O)(=O)N2CCCCC2)ccc1N1CCOCC1 | -4.54%
CCN1CCN(CCNC(=O)c2ccc(/C=C3/Sc4ccccc4N(Cc4cccc(C)c4)C3=O)cc2)CC1 | 56.8% (active)
CCC1CCC/C1=N\NC(=O)c1ccc(Cl)cc1 (stereo unspecified) | 4.98%
CN(C(=O)C1CCN(c2ncnc3c2nc2n3CCCCC2)CC1)C1CCCCC1 | -0.51%
CCC(=O)Nc1ccc(Nc2nc(Cl)nc(Nc3ccc(NC(=O)CC)cc3)n2)cc1 | 33.6% (active)
COc1ccc(N2CCN(C3CCCCC3NS(=O)(=O)c3ccccc3)CC2)cc1 (stereo unspecified) | -13.4%
CC12c3ccccc3C(c3ccccc31)C1C(=O)N(Cc3cccnc3)C(=O)C12 (stereo unspecified) | 5.39%
O=C(Nc1ccccc1)c1cc2ccccc2[nH]1 | -12.6%
O=S(=O)(Nc1ccc2nc(-c3ccco3)[nH]c2c1)c1ccccc1 | -14.9%
O=C(CC(NCCN1CCOCC1)C(=O)O)Nc1cccc(Cl)c1 (stereo unspecified) | 5.11%
COc1cccc(NC(=O)CN2CCN(CC(=O)Nc3ccccc3Cl)CC2)c1 | 4.73%
Cc1ccc(Cc2cncc(O)c2)cc1S(=O)(=O)O | -9.54%
Cn1cnc2c1c(=O)n(Cc1ccccc1C#N)c(=O)n2C | 95.5% (active)
N[C@@H](Cc1ccccc1)C(=O)N1CCOCC1 | 0.06%
Cc1nc(N)c(Br)c(C)c1Br | 10.1%
O=C(Cc1ncc(C(F)(F)F)cc1Cl)Nc1cccc(Br)c1 | -13.5%
CCn1c(C)nc2cc(C(=O)NNS(=O)(=O)c3ccc(C)cc3C)ccc21 | -11%
CCn1c(O)c2ccc(C(=O)N=NC(=O)c3cccnc3)cc2c1O | -7.57%
CC(=O)c1c(C)[nH]c(C(=O)OCC(=O)Nc2c(C)cccc2C)c1C | 3.88%
O=C(COC(=O)c1ccc(S(=O)(=O)Nc2ccccc2)cc1)NCC1CCCO1 (stereo unspecified) | 1.03%
Cc1ccc(C2CC(c3cccc(NS(C)(=O)=O)c3)=NN2S(C)(=O)=O)cc1 (stereo unspecified) | 0.89%

SMILES | inhibition
CC1=CC2=NC(=O)CC(C)(C(=O)N(CC(=O)NC(C)(C)C)Cc3ccccc3)N2C=C1 (stereo unspecified) | -6.91%
CCc1nn(CCCC(=O)Nc2ccc(C)cc2C)c(=O)c2cc3occc3n12 | -0.14%
CC(C)c1ccc(-c2nn[nH]n2)cc1 | -11.4%
Cc1cc(/C=C2\SC(=Nc3ccc(N4CCOCC4)cc3)N(C)C2=O)c(C)n1-c1cccnc1 | -10.5%
COC(=O)Nc1ccc(S(=O)(=O)N(C)CC(F)(F)C(F)F)cc1 | 9.51%
CS(=O)(=O)Nc1cccc(C2=NN(C(=O)c3cccc(F)c3)C(c3cccs3)C2)c1 (stereo unspecified) | -3.98%
COc1ccccc1CNC(=O)C1Cc2ccccc2C(=O)O1 (stereo unspecified) | -9.61%
CCC(=O)Nc1ccc(C(=O)Nc2cc(C)on2)cc1 | -11.8%
CCC(C)(C)n1nnnc1C(c1cccs1)N1CCN(c2nc3ccccc3s2)CC1 (stereo unspecified) | 4.48%
COc1cc(C2/C(=C(\O)c3ccc4c(c3)CC(C)O4)C(=O)C(=O)N2c2nnc(C)s2)cc(OC)c1OC (stereo unspecified) | -16.7%
Cc1ccc(-c2csc(NC(=O)C3=COCCO3)n2)cc1C | -12.1%
CC12CCC(=O)N1C(C(=O)NCCN1C(=O)S/C(=C\c3ccccc3F)C1=O)CS2 (stereo unspecified) | -4.27%
CCOC(=O)CC(NC(=O)C1c2ccccc2Oc2ccccc21)c1ccc(C)cc1 (stereo unspecified) | 2.93%
COc1ccc(OC)c(S(=O)(=O)N2CCCC(C(=O)NCCc3ccccc3)C2)c1 (stereo unspecified) | -17.4%
Cc1cccn2c(CNCC(C)Oc3cccnc3)c(C(=O)N3CCOCC3)nc12 (stereo unspecified) | 13.7%
COc1ccc(-c2nonc2NC(=O)c2oc3ccc(F)cc3c2C)cc1OC | -1.66%
CC(NC(=O)c1cccc2ccccc12)c1ccc2c(c1)CCCC2 (stereo unspecified) | -9.25%
CCOc1cc(C)c(S(=O)(=O)NCc2ccccn2)cc1C | 12.5%
CN(C(=O)CN1C(=O)CCSc2ccc(S(=O)(=O)N3CCCC3)cc21)c1ccccc1 | 4.65%
CC1(C)O[C@@H]2CC3C4C[C@H](F)C5=CC(=O)C=CC5(C)C4C(O)CC3(C)[C@]2(C(=O)CO)O1 (stereo partly specified) | 3.09%
CCNc1nc(Oc2ccc(C(=O)OC)cc2)nc(N2CCOCC2)n1 | 26.6%
COc1ccc(C(=O)C2CCCN(C(=O)c3cnsn3)C2)c(C)c1 (stereo unspecified) | -0.75%

SMILES | inhibition
O=C(OCC1OC(Oc2ccc(O)cc2)C(O)C(O)C1O)c1ccccc1 (stereo unspecified) | -3.45%
C#CCOCCOCCOCCNc1nc(N2CCN(C(=O)CCCCCCCCCCNC(=O)[C@H]([C@@H](C)CC)n3cc(CCCCN=C(N)N)nn3)CC2)nc(N2CCN(C(=O)CCCCCCCCCCNC(=O)[C@H](CO)n3cc(CCCSC)nn3)CC2)n1 | 134% (active)
C=CCn1c(COc2ccc(F)cc2)nnc1SCC(=O)Nc1cccc(S(N)(=O)=O)c1 | 3.26%
CCc1cccc(NC(=S)N(CCN(C)C)C2CCN(C(C)C)CC2)c1 | -6.22%
COc1ccc(C(=O)NCCn2nc(C)cc2C)cc1OC1CCN(C(C)=O)CC1 | -1.11%
COc1ccccc1-n1ccnc(SCC(=O)NC2CCCCC2)c1=O | -6.9%
Cc1oc(-c2ccccc2Cl)[n+]([O-])c1C | 4.54%
CC(C)N(C(=O)Cn1cc(S(=O)(=O)CC(=O)N2CCOCC2)c2ccccc21)C(C)C | -2.48%
COC(=O)c1c(-c2ccsc2)oc2ccc(-c3cc(OC)c(OC)c(OC)c3)cc12 | -1.27%
CCN(CC)c1ccc2oc(=O)c(C)nc2c1 | 112% (active)
C=CCn1c(SCC(=O)NC(=O)Cc2ccccc2)nc2ccccc2c1=O | -2.81%
Clc1ccc(-n2nnnc2CN2CCCCC2)cc1Cl | 7.74%
Cc1ccc(C(=O)O)cc1-c1ccc(/C=C2\SC(=O)N(CC(=O)Nc3ccc4c(c3)OCO4)C2=O)o1 | 9.2%
O=C(N/N=C/c1cccc2cccnc12)[C@H]1C[C@@H]1c1ccccc1 | -1.05%
CCc1c(C)nc(N)n2c(SCC(=O)NC3CCCCC3)nnc12 | -21.8%
CC(C)CNC(=O)C(=O)Nc1ccc(N(C)C)cc1 | -14.2%
O=C(CCCCCn1c(=S)[nH]c2ccsc2c1=O)NC1CCCCC1 | 10.7%
O=C(NC(=S)Nc1cccc(-c2ccc(CO)o2)c1)c1cccs1 | -14.3%
Cc1cc(C(=O)OC(C)C(=O)NC2CCCCC2C)c(C)o1 (stereo unspecified) | -3.44%
C#CCOCCOCCOCCNc1nc(N2CCN(C(=O)CCCCCCCCCCNC(=O)[C@H](CCCCN)n3cc(C)nn3)CC2)nc(N2CCN(C(=O)CCCCCCCCCCNC(=O)[C@H](CO)n3cc(CCCSC)nn3)CC2)n1 | 12.7%
C#CCOCCOCCOCCNc1nc(N2CCN(C(=O)CCCCCCCCCCNC(=O)Cn3cc(CCCCCN)nn3)CC2)nc(N2CCN(C(=O)CCCCCCCCCCNC(=O)[C@H](CO)n3cc(CCCSC)nn3)CC2)n1 | 24.8%
Cc1ccc(OCC(=O)Nc2ccccc2C(=O)NC2CC2)cc1C | 1.2%

SMILES | inhibition
O=C(NCc1ccccc1CN1CCCC1)c1cccc(S(=O)(=O)Nc2ccc(F)cc2)c1 | 3.93%
O=C(NC1CCCCC1)N1CCc2[nH]c3ccccc3c2C1 | -20.7%
O=C(c1cc(S(=O)(=O)N2CCOCC2)ccc1Cl)N1CCOCC1 | 17.7%
CCc1c(C)nc2c(-c3ccccc3)c(C)nn2c1Nc1ccc(NC(C)=O)cc1 | -11.9%
O=C(CCCC(=O)N(CC(=O)NC1CCCC1)Cc1ccccc1Cl)Nc1ccccn1 | 2.7%
CCCCS(=O)c1snnc1C (stereo unspecified) | -5.28%
CN1CCN(Cc2nc3cc(NC(=O)COc4ccc([N+](=O)[O-])cc4)ccc3n2C)CC1 | -16.4%
CCN(CC)c1ccc(C(=O)Nn2c(C)nc3ccccc3c2=O)cc1 | -9.3%
Cc1cc(C(=O)Nc2ccc(C)c(S(=O)(=O)N3CCOCC3)c2)c2ccccc2n1 | -3.91%
CN(C)Cc1ccccc1C1(O)c2ccccc2CSc2ccccc21 (stereo unspecified) | -3.19%
COC(=O)C1CCN(C(=O)c2cc(=O)[nH]c3ccccc23)CC1 | -3.43%
CC(=O)Nc1ccc(S(=O)(=O)N(C)c2ccc(OCC(=O)OCC(=O)N3CCCCC3)cc2)cc1 | -11.6%
Cc1cc(OC(=O)c2ccccc2Cl)ccc1N1C(=O)CCC1=O | -5.62%
Cc1ccccc1CSc1nnc(-c2ccccn2)n1N | -11.1%
O=C(NCCCN1CCOCC1)c1ccc2c(c1)N(Cc1cccc(F)c1)C(=O)c1ccccc1S2 | -13.9%
COc1ccc2c(c1)cc1n2CCN=C1NN | 8.48%
COC(=O)c1cc(N2CCNCC2)nc2ccccc12 | 5.41%
Cc1cc(C(=O)OCC(=O)Nc2ccccc2Cl)c(C)o1 | -1%
O=C(O)C1CCCN1C1=NS(=O)(=O)c2ccccc21 (stereo unspecified) | 9.03%
Cc1ccc(-c2nn(-c3ccc(F)cc3)cc2C(=O)NCC(c2cccs2)N2CCOCC2)cc1 (stereo unspecified) | 2.78%
